Screening results from PubChem.
Hits are enriched below; roughly 3.6% of the tested compounds scored in any of these assays.
Hsp90 Hop PPI: changes Hsp90-Hop TPR2A binding signal, up or down | Potency, µM (highest dose often 57 µM) | AlphaScreen TPR2A-His6 binding biotin-Hsp90 C-terminal peptide | 0.44% of 71,000 active; active = well fitted curve in either direction with a large enough effect; inconclusive = small, poorly fitted or top-dose-only effect, or another doubt
CRE-bla Fsk: alters forskolin-stimulated CRE reporter signaling in CHO cells; CHO CRE-bla reporter (cAMP response element driving beta-lactamase), forskolin EC10, beta-lactamase ratio; Potency, µM (top dose mostly 38.2 µM), most hits filed as activators; 2.5% of 71,000 active; AID 662; active = well fitted activation curve with a large enough effect in the signal ratio, with a control signal flat, not every such curve was filed as active; inconclusive = small, poorly fitted or top-dose-only effect, or effect the other way, or a change in a side signal; the % refers to the signal ratio
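qHTS titration format; CRE-bla CHO reporter; stimulus EC10 NKH 477, a water-soluble forskolin. Read: CCF4 460/530 nm ratio. Potency expressed as AC50 for activators or inhibitors.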
Tau fil binding: binders of human tau filaments. P10636. recombinant tau filaments, thioflavin S fluorescence, 15 h; filaments grown with octadecylsulfate alongside compound. Potency, µM (series often up to 57.1 µM). 2% of 71,000 active;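 note: actives lower thioflavin S fluorescence by blocking filaments or displacing dye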
Target sequence (P10636 whole entry, looked up): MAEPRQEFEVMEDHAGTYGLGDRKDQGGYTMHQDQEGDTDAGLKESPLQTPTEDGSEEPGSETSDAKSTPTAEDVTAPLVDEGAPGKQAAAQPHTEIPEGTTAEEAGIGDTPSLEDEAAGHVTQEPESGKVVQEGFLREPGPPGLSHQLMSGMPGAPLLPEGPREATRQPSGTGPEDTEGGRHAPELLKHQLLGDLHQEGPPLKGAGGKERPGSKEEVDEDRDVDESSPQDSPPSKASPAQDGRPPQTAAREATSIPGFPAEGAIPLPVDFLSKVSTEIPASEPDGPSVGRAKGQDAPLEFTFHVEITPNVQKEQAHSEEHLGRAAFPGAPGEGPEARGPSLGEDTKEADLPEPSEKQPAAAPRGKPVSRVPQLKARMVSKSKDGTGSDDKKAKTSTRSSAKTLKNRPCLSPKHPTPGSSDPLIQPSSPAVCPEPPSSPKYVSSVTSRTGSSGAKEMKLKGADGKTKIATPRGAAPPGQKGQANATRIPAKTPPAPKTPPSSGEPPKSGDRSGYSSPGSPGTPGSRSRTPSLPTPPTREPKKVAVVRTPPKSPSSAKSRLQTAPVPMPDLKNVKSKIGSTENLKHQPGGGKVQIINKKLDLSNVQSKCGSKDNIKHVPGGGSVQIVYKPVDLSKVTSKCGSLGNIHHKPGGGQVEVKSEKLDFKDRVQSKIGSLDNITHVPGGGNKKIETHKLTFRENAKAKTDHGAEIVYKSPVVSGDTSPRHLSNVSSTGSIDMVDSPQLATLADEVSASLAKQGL
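His-tagged recombinant human tau (exons 2, 3, 10; 1 uM final) fibrillized with 30 uM sodium octadecylsulfate, 15 h at 37 C, in pH 7.4 HEPES buffer with 10 uM thioflavine S and 5 mM DTT. Reduced ThS fluorescence (450/510 nm) marks activity.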
15-hLO inh: blocks human 15-lipoxygenase activity. purified 15hLO-1, xylenol orange hydroperoxide absorbance. Potency, µM (series often up to 57.1 µM), usual class: inhibitors. P16050. 1.4% of 74,000 active. AID 887; note: nearly all actives have a fitted effect of over 55% in size
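Readout: Fe(III)-xylenol orange absorbance, 573-to-405 nm ratio as reaction progress. Enzyme 40 nM purified human 15hLO-1, substrate 50 uM arachidonic acid, 6 min RT after 15 min compound preincubation; Hepes pH 7.5 buffer with Triton X-100.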
IkB signaling: inhibitors of IkB signaling in ABC-DLBCL cells; AID 445; 0.04% of 110,000 active; Potency, µM (top dose mostly 57.1 µM); ABC-DLBCL IkBa-CBG/CBR dual luciferase ratio, 4 h; response scale: scaled: untreated 0%, proteasome inhibitor 100%; active = well fitted curve in the direction sought with a large enough effect in the signal ratio, not every such curve was filed as active; inconclusive = small, poorly fitted or top-dose-only effect, or a change in a side signal; the % refers to the signal ratio;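 note: the direction sought is a rising ratio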
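Luminescence ratio of IκBα-fused green versus native red beetle luciferase in OCI-Ly3 cells, 4 h post-doxycycline with compound; red signal alone, scaled from basal (0%) to zero light (-100%), flagged nonspecific or cytotoxic effects.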
A number is an active result; i = inactive; ? = inconclusive; nt = no result given; ! = not active in a repeat; [ ] = dose if it differs, or a comment. Unless noted, calls come from the whole dose curve; as a rule, active = well fitted curve in the direction sought with a large enough effect; inconclusive = small, poorly fitted or top-dose-only effect, or another doubt; inactive = no such curve, though single readings can be large; an effect the other way counts as inactive or inconclusive.

SMILES | Hsp90 Hop PPI | CRE-bla Fsk | Tau fil binding | 15-hLO inh | IkB signaling
c1ccc(P(c2ccccc2)c2ccccc2)cc1 | i | i | i | i | i
Cc1nc2cc(C(=O)N3CCC4(CC3)OCCO4)ccc2n1-c1cccc(F)c1 | i | i | i | i | i
CCC(=Nc1ccc2c(c1)CCC2)c1c(O)n(C2CCCCC2)c(=O)[nH]c1=O | i | i | i | i | i
COCCCn1c(N)c(C(=O)NCCC(C)C)c2nc3ccccc3nc21 | 25µM | ? | i | i | ?
Brc1ccc(Oc2ccc(Br)cc2Br)c(Br)c1 | 32µM | i | i | i | i
CN1C[C@@H](CNC(=O)OCc2ccccc2)C[C@H]2c3cccc4c3c(cn4C)C[C@@H]21 | i | i | i | nt | i
COC[C@@H]1OC(=O)c2coc3c2[C@]1(C)C1=C(C3=O)[C@H]2CCC(=O)[C@]2(C)C[C@@H]1OC(C)=O | i | i | i | nt | ?
CCCCCCCCCCCCCC(=O)O[C@H]1[C@@H](C)[C@@]2(O)[C@@H](C=C(CO)C[C@]3(O)C(=O)C(C)=C[C@@H]23)C2C(C)(C)[C@]21OC(C)=O (stereo partly drawn) | i | i | i | i | ?
CC(C)C#N | i | i | i | i | i
CC(C)[C@H]1C(=O)N2CCC[C@@H]2[C@]2(O)O[C@@](NC(=O)[C@H]3C=C4c5cccc6[nH]cc(c56)C[C@H]4N(C)C3)(C(C)C)C(=O)N12 | i | i | i | nt | i[11.4 µM]
N[C@]1(C(=O)O)CC[C@@H](C(=O)O)C1 | i | i | i | nt | i
CC(C)OC(=O)c1c(N)n(CC2CCCO2)c2nc3ccccc3nc12 (stereo not drawn) | i | 10µM | i | i | i
Nc1ccc(N2CCN(Cc3ccccc3Cl)CC2)c(Cl)c1 | i | i | 25µM | i | i
N#C/C(=C\c1ccc(O)c(O)c1)C(N)=S | ? | ? | i | 4µM | ?
CC(=O)/C=C/c1ccccc1 | i | i | i | i | i
COC(=O)C(C)Oc1cc(C)cc2oc(=O)c3c(c12)CCC3 (stereo not drawn) | i | 7.94µM | i | i | i
CCCCC/C=C\C/C=C\C/C=C\C/C=C\CCCC(=O)O | nt | nt | nt | 0.32µM | nt
CCCNC(=O)c1c(N)n(CC2CCCO2)c2nc3ccccc3nc12 (stereo not drawn) | ? | ? | i | i | ?
CC[n+]1c(-c2ccccc2)c2cc(N)ccc2c2ccc(N)cc21 | i | i | 0.32µM | 10µM! | ?
Cc1ccc2c(c1N)C(=O)c1ccccc1C2=O | i | ? | 3.98µM | i | i
C=CCN1CC[C@]23c4c5ccc(O)c4O[C@@H]2C(=O)CC[C@@]3(O)[C@H]1C5 | i | i | i | i | i
COC(=O)/C=C\C(=O)N[C@@H]1CC[C@@]2(O)[C@H]3Cc4ccc(O)c5c4[C@@]2(CCN3CC2CC2)[C@@H]1O5 | i | ? | 31.6µM | i | ?
COc1cc2c(cc1OC)-c1c(OC)c(OC)cc3c1C(C2)N(C)CC3 (stereo not drawn) | i | ? | ? | i | i
C[CH2][Hg][S]c1ccccc1C(=O)O | nt | nt | nt | 1.26µM | nt
CCN(CC)c1ncnc2c1ncn2[C@@H]1O[C@@H](COP(=O)(O)OP(=O)(O)C(Br)(Br)P(=O)(O)O)[C@H](O)[C@@H]1O | i | i | i | i | i
SMILES | Hsp90 Hop PPI | CRE-bla Fsk | Tau fil binding | 15-hLO inh | IkB signaling
Cc1o[nH]c(=O)c1C[C@H](N)C(=O)O | i | ? | 32µM! | i | i
CCN1C[C@]2(C)CC[C@@H](O)[C@]34[C@@H]5CC6[C@@H](OC)C[C@@](O)([C@H]5[C@@H]6O)[C@@H](C[C@@H]23)[C@H]14 | i | i | i | i | i
CN1CC=C(c2c[nH]c3ccccc23)CC1 | i[2.3 µM] | i | i | 0.63µM | i
CCCCCCn1c(N)c(C(=O)NCCN2CCOCC2)c2nc3ccccc3nc21 | ? | ? | i | 16µM | ?
O=[N+]([O-])c1ccc2c3c(cccc13)CC2 | i | i | 25µM | ? | i
CC(C)=CCCC1(C)C=Cc2c(O)c3c(c(CC=C(C)C)c2O1)OC12C(=CC4CC1C(C)(C)OC2(C/C=C(/C)C(=O)O)C4O)C3=O (stereo not drawn) | nt | nt | nt | 20µM | nt
CC1=NN(c2ccccc2)C(=O)[C@@H]1N=Nc1ccc([As](=O)(O)O)c(O)c1 | i[11 µM] | ? | 3.16µM | i[11.4 µM] | i[11.4 µM]
S=C=Nc1cccc2ccccc12 | i | i | i | ? | i
Nc1nc(N)c(Cn2ccnc2)c(=O)[nH]1 | i[11 µM] | i[7.6 µM] | i[11.4 µM] | i[11.4 µM] | i[11.4 µM]
Clc1ccc(C(c2ccccc2Cl)C(Cl)(Cl)Cl)cc1 (stereo not drawn) | ? | ? | i | i | i
O=C1CC[C@@]2(O)[C@H]3Cc4ccc(O)c5c4[C@@]2(CCN3CC2CC2)[C@@H]1O5 | i | ? | ? | i | i
CNc1ccc2oc(C[C@H]3O[C@]4(CC[C@H]3C)O[C@H]([C@H](C)C(=O)c3ccc[nH]3)[C@H](C)C[C@H]4C)nc2c1C(=O)O | i | ? | 40µM | i | ?
CN1Cc2ccccc2[C@@H]2c3cccc4[nH]cc(c34)C[C@H]21 | i | ? | 25.1µM | ? | ?
C[C@@]12CC[C@H]3[C@@H](CC[C@@H]4C[C@H](O)CC[C@]43C)[C@H]1CC[C@H]2O | i | i | i | i | i
C=CCn1c(O)c(C(C)=Nc2ccc(N(CC)CC)cc2)c(=O)[nH]c1=O | i | ? | 16µM | i | i
CC(=O)[C@@H]1CC[C@@H]2[C@H]3CC[C@H]4C[C@@H](O)CC[C@]4(C)[C@@H]3C(=O)C[C@]21C | i | i | i | nt | i
CCc1c(C(=O)OC)ncc2[nH]c3cc(OC)c(OC)cc3c12 | i | 2.5µM | i | i | i
COc1ccc2c(c1)CC1(CN2C)C(=O)NC(=O)N(CCc2ccccc2)C1=O (stereo not drawn) | i | ? | i | 15.8µM | i
Oc1ccccc1O | i | ? | i | 15.8µM | i
CNc1ccccc1C(=O)O | nt | nt | nt | i | nt
CC(=NCc1cccnc1)c1c(O)n(Cc2ccccc2)c(=O)[nH]c1=O | i | ? | i | i | i
CCCCCCCC(=O)Cl | i | i | i | i | i
CN1CCC[C@@H]1c1cccnc1.O=C(O)c1ccccc1O.O=C([OH2+])c1ccccc1O.O=C([OH2+])c1ccccc1O.[Mn] | i[11 µM] | i[7.6 µM] | i[11.4 µM] | i[11.4 µM] | i[11.4 µM]
O=C(O)[C@@H]1[C@H](C(=O)O)[C@]2(Cl)C(Cl)=C(Cl)[C@@]1(Cl)C2(Cl)Cl | i[11 µM] | i[7.6 µM] | i[11.4 µM] | 2.5µM | 3.2µM
CCC(=NCc1cccnc1)c1c(O)n(Cc2ccccc2)c(=O)[nH]c1=O | i | 1.58µM | i | i | i
CC(C)C[C@H]1C(=O)N2CCC[C@@H]2[C@]2(O)O[C@](NC(=O)[C@@H]3C=C4c5cccc6[nH]c(Br)c(c56)C[C@H]4N(C)C3)(C(C)C)C(=O)N12 | i | 4µM | 32µM | i | ?
